The values that follow come from PubChem BioAssay (NCI).

SMILES strings stand for the structures. This is part of a sample that, as a whole, favours compounds with a hit. Of some 79,000 tested, about 15% had one in any assay. Values without a mark were called inactive. The source made the active and inactive calls. Rule as the data show it: active = growth inhibition above about 70%; inactive = the rest.

The nature of assay [1]: NCI Yeast Anticancer Drug Screen. Data for the rad50 strain (AID 155).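 Also: 0% = growth of vehicle-only cultures of the same strain.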 The following applies: S. cerevisiae rad50 strain growth inhibition; at 50.0 µM; hits give high values. The essentials: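 Yeast carrying a defined DNA repair defect were exposed to test compounds, and growth was compared with vehicle-treated controls to give percent inhibition.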
Assay [2] in a line: NCI Yeast Anticancer Drug Screen. Data for the mec2-1 strain (AID 157). Conditions: S. cerevisiae mec2-1 strain, at 50.0 µM, hits give high values. The essentials: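 Each compound was tested on mec2-1 yeast, a strain altered in DNA damage repair or cell cycle control. Growth inhibition is reported relative to vehicle.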
Assay [3] in a line: NCI Yeast Anticancer Drug Screen. Data for the sgs1 mgt1 strain (AID 161).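 Also: 0% = growth of cultures given vehicle only.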 Conditions: S. cerevisiae sgs1 mgt1 strain, at 50.0 µM, hits give high values. The essentials:
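Read-out: growth inhibition vs vehicle controls. Cells: mutant yeast strain deficient in DNA damage repair.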

Assay [4] can be described thus: NCI Yeast Anticancer Drug Screen. Data for the cln2 rad14 strain (AID 165).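 Also: 0% = growth equal to vehicle treated cultures.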 Conditions: S. cerevisiae cln2 rad14 strain, at 50.0 µM, hits give high values. The method, boiled down:
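Test compounds were added to cln2 rad14 yeast cultures; inhibition of growth was then determined by comparison with vehicle treatment.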

The nature of assay [5]: NCI Yeast Anticancer Drug Screen. Data for the bub3 strain (AID 167). The following applies: S. cerevisiae bub3 mutant strain, at 50.0 µM, hits give high values. The method, boiled down:
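Compounds were applied to a genetically altered yeast strain carrying a cell-cycle control defect. Growth inhibition was scored against vehicle-treated controls.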

Assay [6] in a line: NCI Yeast Anticancer Drug Screen. Data for the mlh1 rad18 strain (AID 175). The following applies: S. cerevisiae mlh1 rad18 strain growth inhibition; at 50.0 µM; hits give high values. The essentials: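 Inhibition values reflect reduced growth of mutant yeast versus vehicle-treated controls following compound exposure; the mutations affect DNA damage repair.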

With `c1ccc2c3nnc(c2c1)SCCCSc1nnc(c2ccccc12)SCCCS3`, the growth inhibition in assay [1] is -9.3%; in assay [2] it was -13.3%; in assay [3], -2.5%; in assay [4], 1.6%; in assay [5], 1.8%; in assay [6], -0.95%.

Take `c1ccc(CN2CCC(=NN3CCCCC3)CC2)cc1`: the growth inhibition was 19.9% in assay [1]; -9.5% in assay [2]; 23.2% in assay [3]; 15.2% in assay [4]; 17.9% in assay [5]; -8.55% in assay [6].

Regarding `NCCCN(CCO)CCO`, the growth inhibition in assay [1] was -42.5%; in assay [2] it was -3.1%; in assay [3] it was -27.9%; in assay [4], -31.9%; in assay [5], -28.5%; in assay [6], -20.4%.

As for `N#CCOc1ccc(Cl)cc1`, the growth inhibition was -10.7% in assay [1]; -16.2% in assay [2]; -13.1% in assay [3]; -53.2% in assay [4]; 1.8% in assay [5]; -3.65% in assay [6].

Turning to `COc1ccccc1-n1c(NN)nc2ccc(Br)cc2c1=O`, the growth inhibition is 55.6% in assay [1]; 13.4% in assay [2]; 27.4% in assay [3]; 13.2% in assay [4]; 27.2% in assay [5]; -12.4% in assay [6].

Take `CC1(C)C=Cc2c(cc(O)c3c(=O)c4cc(Cl)ccc4[nH]c23)O1`: the growth inhibition in assay [1] is -14.2%; in assay [2], -42.4%; in assay [3], -14.8%; in assay [4] it was -18.1%; in assay [5], -15%; in assay [6], -12.1%.

With `CC(=O)OC1CC[C@@]2(C)C(C1)CC(OC(C)=O)[C@@H]1C2CC(OC(C)=O)[C@]2(C)C(C(C)CC=C(c3ccc(Cl)cc3)c3ccc(Cl)cc3)CCC12` (stereo not given in full), the growth inhibition in assay [1] was 0.4%; in assay [2], 2.8%; in assay [3], 3.05%; in assay [4], 11.1%; in assay [5], 20.5%; in assay [6], 5%.

With `Clc1ccc(C(Cl)(Cl)C(Cl)(Cl)Cl)cc1`, the growth inhibition in assay [1] is 6.65%; in assay [2] it was 40.4%; in assay [3], -2.15%; in assay [4], -61.2%; in assay [5], 40%; in assay [6], 44.1%.

Consider `C=C1CN=C(Nc2ccc(F)cc2F)S1`, for which the growth inhibition in assay [1] was -0.15%; in assay [2], 7.3%; in assay [3], -14.6%; in assay [4] it was 8.15%; in assay [5] it was 1.75%; in assay [6] it was 2.65%.

As for `O=C1C2(CCCC13N=NCC3c1ccccc1)N=NCC2c1ccccc1` (stereo not given), the growth inhibition in assay [1] is 28.9%; in assay [2], -19.1%; in assay [3], -0.95%; in assay [4], -4.9%; in assay [5], 0.85%; in assay [6], 38.5%.

On to `C=C1C(O)CCC2(C)C1CCC1C2CCC2(C)C(C(C)CCCC(C)C)CCC12` (stereo not given), for which the growth inhibition in assay [1] is -5%; in assay [2], -5.35%; in assay [3] it was -3.1%; in assay [4], -39.6%; in assay [5], -4.4%; in assay [6], -2.45%.

As to `NC(C(=O)O)C(SCc1ccccc1)c1cccc(O)c1` (stereo not given), the growth inhibition in assay [1] was -3.2%; in assay [2] it was 14.3%; in assay [3], 18.7%; in assay [4], -26.4%; in assay [5], -1.3%; in assay [6], -0.7%.

As to `O=C1CC[C@H](NC(=O)Cc2ccccc2)C(=O)N1`, the growth inhibition is -11.8% in assay [1]; -6.55% in assay [2]; -14.4% in assay [3]; 6.35% in assay [4]; -11.9% in assay [5]; -13.6% in assay [6].

With `CCN(CC)CCNC(=O)c1cn2c(ccc3sc4ccccc4c(=O)c32)n1`, the growth inhibition was 70.8% (active) in assay [1]; 57.5% in assay [2]; 48.7% in assay [3]; 38.3% in assay [4]; 26.3% in assay [5]; 28.8% in assay [6].

`Nc1c(Br)c(Cl)c(Br)c2c1-c1ccc(Cl)cc1C2`: the growth inhibition in assay [1] is -13.1%; in assay [2], -4.8%; in assay [3], -1.4%; in assay [4], -19.9%; in assay [5], 7.15%; in assay [6], 5.05%.

As for `Cc1cc2c(c(C(C)(C)C)c1)OC(=O)/C2=C1/C(=O)Oc2c1cc(C)cc2C(C)(C)C`, the growth inhibition in assay [1] is 8.3%; in assay [2] it was -8%; in assay [3], -9.25%; in assay [4], 0.85%; in assay [5], 2.3%; in assay [6], -12.8%.

For the molecule `Fc1cccc(-c2nnc(-c3cccc(F)c3)o2)c1`, the growth inhibition in assay [1] is 12.7%; in assay [2], -10.1%; in assay [3], -6.9%; in assay [4], -38%; in assay [5], -2.65%; in assay [6], -4.85%.

On to `CCCCc1c(OC)cc(O)c2c1C(=O)c1[nH]c(C(=O)O)c(O)c(=O)c1C2=O`, for which the growth inhibition in assay [1] is -16.6%; in assay [2] it was -19.3%; in assay [3], -13.9%; in assay [4], -11.7%; in assay [5], -10.9%; in assay [6] it was -5.75%.

Consider `O=C(O)CCC(=O)NC1c2ccccc2Oc2ccccc21`, for which the growth inhibition in assay [1] is -5.9%; in assay [2], -1.75%; in assay [3], 11.6%; in assay [4], -10.2%; in assay [5], 7.85%; in assay [6], 5.95%.

Regarding `CCC1=C[C@H]2CN(CCc3c([nH]c4ccccc34)[C@@](C(=O)OC)(c3cc4c(cc3OC)N(C)[C@H]3C(C(=O)OC)=C[C@]5(CC)C=CCN6CC[C@]43[C@@H]65)C2)C1`, the growth inhibition in assay [1] was -14.7%; in assay [2], -14.4%; in assay [3], -4.75%; in assay [4], -13.5%; in assay [5] it was -0.8%; in assay [6], -18.9%.
